From PubChem BioAssay (NCATS)
Inconclusive results are not listed. A number with no mark means an inactive call. Calls follow the shape of the dose curve; as a rule, active = well fitted inhibition curve with a large enough effect; inconclusive = small, poorly fitted or top-dose-only effect; inactive = flat fitted curve, though single readings scatter.

These compounds were tested on Zika virus NS2B-NS3 protease (assay: Primary screen GU AMC qHTS for Zika virus inhibitors (AID 1347154;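 also: 0% = no-inhibitor control and -100% = no-enzyme control; nearly all actives have a fitted effect of over 70% in size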)). Details: Zika NS2B-NS3 unlinked protease, AMC fluorogenic substrate; series mostly up to 54.1 µM; activity change, negative = inhibition: at the top concentration.
In short: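 Unlinked Zika NS2B hydrophilic domain–NS3 protease complex at 25 nM in 10 mM Tris-HCl pH 8.0, 0.01% Tween 20, with an AMC peptide substrate. Fluorescence change (340/450 nm) over 15 min at room temperature, normalized to controls, fitted to 4-parameter Hill.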

| Structure (SMILES) | activity change, negative = inhibition |
| --- | --- |
| CCCCC(O)/C=C(C)/C=C/C=C/C(=O)N1CCCC1=O (stereo not given) | -5.24% |
| CN1CCCN=C1/C=C/c1cccs1 | -0.981% |
| CN1CCCN(C(c2ccccc2)c2ccc(Cl)cc2)CC1 (stereo not given) | 8.8% |
| CCC(C(=O)OCCN1CCOC(c2ccccc2)C1C)c1ccccc1 (stereo not given) | -7.61% |
| CCCCCCCCCCCC[N+](C)(C)Cc1ccccc1 | -9.06% |
| Cc1onc(-c2ccccc2)c1C(=O)Cl | -0.96% |
| OCc1cccnc1 | -1.22% |
| N#CSCC(=O)O | 3.82% |
| CN1N=C(C(N)=O)CCC1=O | 5.1% |
| CCN(CC)C(=O)C1CN2CCc3cc(OC)c(OC)cc3C2CC1OC(C)=O (stereo not given) | -6.89% |
| Cc1cnc(NS(=O)(=O)c2ccc(N)cc2)nc1 | 3.57% |
| CCCCCCCCCCCCCC[N+](C)(C)C | -13.2% |
| CNC[C@H](O)[C@@H](O)[C@H](O)[C@H](O)CO | -3.82% |
| CC(=O)Nc1c(I)c(NC(C)=O)c(I)c(C(=O)O)c1I | 3.7% |
| CCOC(=O)c1ccc(O)c(O)c1 | -3.25% |
| NS(=O)(=O)c1cc(C(=O)NN2C[C@H]3[C@H]4CCC(C4)[C@H]3C2)ccc1Cl | 3.41% |
| Nc1ccc([N+](=O)[O-])c(C(F)(F)F)c1 | 4.46% |
| Cc1cc(=O)oc2cc(O[C@@H]3SC[C@@H](O)[C@H](O)[C@H]3O)ccc12 | -13.8% |
| O=c1[nH]c2ccccc2c(=O)n1CCCl | -2.79% |
| CCc1cccc2c(CCO)c[nH]c12 | 2.38% |
